High-throughput results from PubChem.
HEK cytotox = HEK 293 cell cytotoxicity | HEK 293 viability, ATP luminescence (CellTiter-Glo), 48-72 h | hit rate 6.6% among 94,000 | Potency, µM (highest dose often 115 µM), inactives show at the top dose activity change, negative = cytotoxicity, actives largely listed as inhibitors | AID 1345083; note: nearly all actives have a fitted effect of over 60% in size
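ATP-coupled CellTiter-Glo luminescence served as viability read-out, recorded 10 min after reagent addition at room temperature. HEK 293 cells, 250 cells/well, had been incubated with pintool-transferred compound for 48 or 72 hr at 37 degree Celsius.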
Luciferase inh = inhibitors of firefly (Photinus pyralis) luciferase. P08659. purified P. pyralis luciferase, luminescence, biochemical. Potency, µM (doses to about 115 µM), most hits filed as inhibitors. hit rate 2.5% among 76,000; note: nearly all actives have a fitted effect of over 65% in size
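Luminescence read by CCD imaging after purified firefly luciferase (10nM final) was added to substrate buffer holding 10uM D-luciferin and 10uM ATP, pH 7.5, pre-dosed with compound.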
3T3 cytotox = kills NIH 3T3 cells. NIH 3T3 viability, CellTiter-Glo ATP luminescence, 48-72 h. Potency, µM (highest dose often 96.7 µM), for the others: at the highest dose activity change, negative = cytotoxicity, most hits filed as inhibitors. hit rate 4.3% among 94,000. AID 1345082; note: nearly all actives have a fitted effect of over 55% in size
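Cytotoxicity is measured as loss of cellular ATP: NIH 3T3 cells (400/well) are exposed to compound for 48 or 72 hr at 37 °C, then CellTiter-Glo luminescence is imaged after 10 min at room temperature.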
GPT2 inh = blocks human glutamate pyruvate transaminase 2; hit rate 0.25% among 100,000; Potency, µM (top dose mostly 57.7 µM), for the others: at the highest dose activity change, negative = inhibition, usual class: inhibitors; Recombinant GPT2, coupled pyruvate oxidase/HRP Amplex Red fluorescence; AID 1671188; note: nearly all actives have a fitted effect of over 60% in size
Target sequence (Q8TD30 whole entry, looked up): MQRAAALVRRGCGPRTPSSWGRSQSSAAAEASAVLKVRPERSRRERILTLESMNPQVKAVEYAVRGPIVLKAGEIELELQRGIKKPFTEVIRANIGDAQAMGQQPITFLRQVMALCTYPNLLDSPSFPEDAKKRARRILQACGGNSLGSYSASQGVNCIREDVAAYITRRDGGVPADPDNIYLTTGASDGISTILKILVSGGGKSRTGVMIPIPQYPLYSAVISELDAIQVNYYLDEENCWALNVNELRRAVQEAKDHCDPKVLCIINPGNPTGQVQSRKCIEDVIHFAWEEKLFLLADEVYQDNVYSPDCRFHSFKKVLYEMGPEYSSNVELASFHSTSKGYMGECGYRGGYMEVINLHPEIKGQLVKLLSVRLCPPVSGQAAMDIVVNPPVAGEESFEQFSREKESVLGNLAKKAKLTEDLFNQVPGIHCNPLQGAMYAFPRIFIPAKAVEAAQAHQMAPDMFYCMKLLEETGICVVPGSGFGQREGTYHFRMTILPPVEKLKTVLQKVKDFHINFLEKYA
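Fluorescence read-out: pyruvate from GPT2 turnover coupled to pyruvate oxidase, HRP and Amplex Red (0.2mM ThPP, 0.2U/mL PO and HRP, 50uM Amplex final). Substrates 250uM a-KG, 2mM L-alanine; enzyme 10ng/uL; 30 min RT.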
NPR1 antag = human Npr1 receptor antagonism; P16066; HEK293 hNpr1 GloSensor cGMP, ANP-stimulated luminescence; Potency, µM (highest dose often 46.3 µM), without a hit: at the highest dose activity change, negative = inhibition, hits mostly inhibitors; hit rate 1.6% among 76,000; calls by dose curve; note: nearly all actives have a fitted effect of over 60% in size
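HEK293 cells stably expressing human Npr1 and cGMP GloSensor pGS-40F, loaded 2 h with 2% GloSensor reagent, given compound 30 min at room temperature. Luminescence read before and 20 min after 0.1 nM hNppA.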
An asterisk follows results filed as active; i = inactive; ? = inconclusive; / = no result shown; [ ] = dose if it differs, or a comment. In the library only some 10% were active in any assay of this set; here they are far more common. Unless noted, calls come from the whole dose curve; as a rule, active = well fitted curve in the direction sought with a large enough effect; inconclusive = small, poorly fitted or top-dose-only effect, or another doubt; inactive = no such curve, though single readings can be large; an effect the other way counts as inactive or inconclusive. % is set by controls: 0 for no effect and ±100 for the full control effect; potency is the fitted concentration of half-maximal effect.

SMILES	HEK cytotox	Luciferase inh	3T3 cytotox	GPT2 inh	NPR1 antag
CC(C)c1nc2c(c(-c3ccc(O)cc3)n1)CCN(Cc1cccc3ccccc13)CC2	25µM*	i	?	i	?
Cc1cc(OCCN(C)C)c(C)c2c1CC[C@@H]([C@H](C)C(=O)NCc1cccs1)C2	56µM*	i	63µM*	i	5%[70.6 µM]
O=C(c1ccc(Cl)nc1)N1CCC2(CC1)CCN(Cc1cccs1)c1ccccc1O2	25µM*	i	?	1%	?
COc1ccc(CNC(=O)C[C@@H]2CCNC[C@@H]2Cc2cc(CN(C)Cc3ccccc3)on2)cc1	40µM*	i	-20%	i	-3%
O=C(OCc1ccccc1)N1CCOCC12CCN(Cc1nccs1)CC2	?	i	?	i	?
O=C(NCc1cccc(C(F)(F)F)c1)c1ccc2nnc(-c3cc(C(F)(F)F)cc(C(F)(F)F)c3)n2c1	14µM*	/	20µM*	-11%	/
CCN1CCN(CCCNC(=O)CC2CCN(c3ccnc(NC)n3)CC2)CC1	-27%	i	-14%	i	-1%
CCN1c2cc(C(=O)Nc3ccc(Br)c(C)c3)ccc2C(=O)N2CCCCC21 (centres undefined)	?	i	?	i	-1%
O=C(c1ccc(-c2cccs2)cc1)N1CCC(N[S+](=O)([O-])c2ccccc2)CC1	45µM*	/	?	i	/
O[C@@H]1C[C@@H](c2nc(-c3ccc(F)cc3)no2)N(Cc2ccncc2)C1	71µM*	63µM*	?	2%[88.5 µM]	?
COc1ccc(OC)c(-c2ncc3c(n2)OCCN(c2cccc(C(F)(F)F)c2)C3=O)c1	-25%	i	?	3%	-9%
COc1ccccc1C(=O)N1CCC2(CC1)COc1ccccc1[S+](=O)([O-])N2	0%	/	-18%	-6%	/
Fc1ccc(-c2cnc([C@@H]3COCCN3Cc3ccccc3F)[nH]2)c(F)c1	100µM*	i	?	1%[88.5 µM]	-30%[70.6 µM]
COc1cccc(-c2nc3cc4c(cc3cc2CN2CCSCC2)OCO4)c1OC	22µM*	i	?	1%	0%
CC1=C[C@@H](CNCc2ccc(F)cc2)[C@H](C(C)C)C[C@H]1Cc1nnc(-c2cncn2C)o1	45µM*	i	?	i	-4%[70.6 µM]
COCCC(=O)N1CCC2(CC1)C(OC)CN2c1cccc(F)c1 (centres undefined)	4%	i	2%	i	1%
COc1cncc(CN2CCc3ncc(C(=O)Nc4ccccc4)n3CC2)c1	i	i	?	i	-2%[70.6 µM]
O=C(c1nc2c(o1)CCN(Cc1cccc(Cl)c1)CC2)N1CCOCC1	?	i	?	4%[88.5 µM]	?
CC(C)CCNC(=O)c1cnc2n1CCN(Cc1ccc(C(C)C)cc1)CC2	56µM*	i	?	i	?
O=C(NCc1ccccc1)N[C@H]1CO[C@H]2[C@@H]1OC[C@@H]2n1nnnc1Oc1ccc(-n2ccnc2)cc1	0%	i	-2%	1%	0%
Cc1ccc(C2Cn3nnc(C(=O)N4CCC(C(=O)NC(C)c5ccccc5)CC4)c3CO2)cc1 (centres undefined)	-30%	?	-10%	i	3%
C#CCN(C)C[C@@H]1C=C(C)[C@H](Cc2nnc(-c3ccccc3F)o2)C[C@H]1C(C)C	79µM*	i	79µM*	-7%[88.5 µM]	?
O=C(NCc1cccc(C(F)(F)F)c1)c1ccc2nc(-c3ccccn3)oc2c1	?	/	40µM*	5%	/
CC(C)CC(=O)NC1CCCc2c1[nH]c1ccc(Cl)cc21 (centres undefined)	?	i	20µM*	-11%	-13%
Cc1noc(C)c1CN1CCC2(CC1)COCCN2C(=O)OCc1ccccc1	?	i	-12%[138 µM]	-3%[88.5 µM]	-2%[70.6 µM]
SMILES	HEK cytotox	Luciferase inh	3T3 cytotox	GPT2 inh	NPR1 antag
Cc1nn2c(c1-c1ccccc1Oc1ccccc1)N(C(=O)c1ccccc1)CCC2	56µM*	i	45µM*	-8%[88.5 µM]	-25%[70.6 µM]
CN1C[C@H](C(=O)Nc2cccc(F)c2)C[C@H]1c1cccc(C(F)(F)F)c1	63µM*	i	50µM*	4%[88.5 µM]	-24%[70.6 µM]
O=C(NCc1ccncc1)C1c2ccccc2C(=O)N(Cc2ccccc2)C12CCCC2 (centres undefined)	?	i	?	0%	5%
COc1ccccc1CN(Cc1ccccc1C)C(=O)[C@H]1CCC[C@H](O)C1	22µM*	i	-20%	-23%	2%
C[S+](=O)([O-])c1ccc(-c2ncc3c(n2)OCCN(c2ccccc2)C3=O)cc1	?	?	?	i	3%[70.6 µM]
CC(C)c1noc(C2Cc3ccccc3N2C(=O)NC2CCCC2)n1 (centres undefined)	-23%	i	32µM*	-1%	8%
CC(=O)N1CCN(c2nccc(Nc3ccccc3F)n2)CC1	?	/	-26%[138 µM]	i	/
O=C(NCC1CC1)C1CCN(Cc2ccccc2-c2ccccc2F)CC1	?	/	-26%	5%	/
c1ccc(CN2CC(CNc3cccnc3)C3(C2)CN(c2ccccc2)C3)cc1 (centres undefined)	?	i	50µM*	0%[88.5 µM]	-4%[70.6 µM]
O=C(NC1CCCC1)C1CCCCN1Cc1ccc(-c2cccs2)cc1 (centres undefined)	32µM*	/	40µM*	i	/
COCCNc1ccc2nnc(-c3ccccn3)n2n1	0%[230 µM]	i	?	-8%[88.5 µM]	3%[70.6 µM]
COc1ccc(OC)c(NC(=O)c2cc(-c3ccc[nH]3)n[nH]2)c1	40µM*	?	45µM*	-6%	-8%
C=CCOc1c(OC)ccc2c1CN(CCOC)C(=O)CCN2CC(O)COc1ccccc1 (centres undefined)	?	/	-26%	/	/
Fc1ccc(CN2CC[C@H](c3nc4ccccc4s3)C2)cc1F	100µM*	45µM*	?	1%[88.5 µM]	-6%[70.6 µM]
COc1ccccc1-n1c(=O)c(C(=O)N2CCN([S+](=O)([O-])c3ccc(C)cc3)CC2)nc2cccnc21	-8%	/	?	i	/
CCCNC(=O)[C@@H]1Cc2cn(Cc3c(C)noc3C)c3cccc(c23)[C@H](CC(C)C)N1	25µM*	i	71µM*	-7%[88.5 µM]	-2%[70.6 µM]
O=C(NCC1CC1)c1cc(-c2cccs2)c2cccn2n1	71µM*	/	?	-30%[88.5 µM]	/
CC(C)c1ccc(CN2CCc3ncc(C(=O)Nc4ccccc4)n3CC2)cc1	32µM*	i	28µM*	-23%[88.5 µM]	-25%[70.6 µM]
COc1ccc(Nc2ccnc(N3CCN([S+](=O)([O-])c4cccc(C(F)(F)F)c4)CC3)n2)cc1	32µM*	/	?	?	/
CCOc1ccc(CC(=O)N2CCC(Cc3nc(C(C)C)no3)CC2)cc1	?	i	-28%	i	-15%
Fc1ccc(CN2CC[C@H](c3nc4ccc(C(F)(F)F)cc4[nH]3)C2)cc1F	10µM*	i	13µM*	?	?
O=C(Nc1cc(F)c(F)c(F)c1)N1CCC(OC2CCN(Cc3ccccc3)CC2)CC1	?	i	35µM*	-8%	-16%
CC1(C)CC[C@]2(C(=O)O)CC[C@]3(C)C(=CCC4[C@@]5(C)CCC(O[C@@H]6OC[C@H](O)[C@H](O)[C@H]6O[C@@H]6O[C@H](CO)[C@@H](O)[C@H](O)[C@H]6O)[C@@](C)(CO)C5CC[C@]43C)[C@@H]2C1 (some centres undefined)	/	/	/	3%[17.1 µM]	/
